From PubChem BioAssay (NCI)
About 83,000 compounds went through this panel and 20% of them were active in at least one assay; those are over-represented in the sample as a whole.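 Growth was measured after 48 h exposure to one concentration of compound in 96-well plates. Values under 10 count as active.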 The source made the active and inactive calls.

Legend:
Experiment in all cases: NCI-60 one-dose screen, 48 h (100 = growth as untreated, 0 = no growth, -100 = all killed)
Conditions in all cases: 10 µM
K-562 leukemia = tested on: K-562 leukemia
MALME-3M melanoma = tested on: MALME-3M melanoma
MDA-MB-231 breast = tested on: MDA-MB-231 breast
RXF 393 renal = tested on: RXF 393 renal
SF-268 CNS = tested on: SF-268 CNS
SF-295 CNS = tested on: SF-295 CNS
SF-539 CNS = tested on: SF-539 CNS
UACC-257 melanoma = tested on: UACC-257 melanoma
M14 melanoma = tested on: M14 melanoma
HCT-15 colon = tested on: HCT-15 colon
HT29 colon = tested on: HT29 colon
SNB-75 CNS = tested on: SNB-75 CNS
SNB-19 CNS = tested on: SNB-19 CNS
U251 CNS = tested on: U251 CNS
PC-3 prostate = tested on: PC-3 prostate
SK-MEL-5 melanoma = tested on: SK-MEL-5 melanoma
UACC-62 melanoma = tested on: UACC-62 melanoma
LOX IMVI melanoma = tested on: LOX IMVI melanoma
SK-MEL-28 melanoma = tested on: SK-MEL-28 melanoma
SK-MEL-2 melanoma = tested on: SK-MEL-2 melanoma

Measured: growth

O=C1c2ccc3c4c(ccc(c24)C(=O)N1CCNCc1ccccc1)C(=O)N(CCNCc1ccccc1)C3=O
active: K-562 leukemia 1.04% | MALME-3M melanoma -68.4% | SF-268 CNS 7.12% | SF-295 CNS -28.2% | SF-539 CNS -54.2% | M14 melanoma -62.3% | HCT-15 colon -25.9% | HT29 colon -16.5% | SNB-19 CNS 8.03% | U251 CNS -46.3% | SK-MEL-5 melanoma -97.9% | UACC-62 melanoma -31.6% | LOX IMVI melanoma -47.9% | SK-MEL-28 melanoma 6%
inactive: MDA-MB-231 breast 39.9% | RXF 393 renal 90.5% | UACC-257 melanoma 95.8% | SNB-75 CNS 105% | PC-3 prostate 28.3% | SK-MEL-2 melanoma 119%

Nc1cc2c(cc1Cl)-c1ccc([N+](=O)[O-])cc1/C2=N\O
inactive: K-562 leukemia 30.5% | MALME-3M melanoma 90.7% | MDA-MB-231 breast 105% | RXF 393 renal 104% | SF-268 CNS 79.1% | SF-295 CNS 74.8% | SF-539 CNS 75.9% | UACC-257 melanoma 103% | M14 melanoma 78.2% | HCT-15 colon 62.9% | HT29 colon 82.5% | SNB-75 CNS 66.6% | SNB-19 CNS 93.6% | U251 CNS 67.7% | PC-3 prostate 52% | SK-MEL-5 melanoma 82.5% | UACC-62 melanoma 78% | LOX IMVI melanoma 53.8% | SK-MEL-28 melanoma 109% | SK-MEL-2 melanoma 106%

Cc1cccc(NC2=C(C#N)C(=O)NC3(CCCC3)S2)c1
active: UACC-257 melanoma -4.62%
inactive: K-562 leukemia 95.3% | MALME-3M melanoma 104% | MDA-MB-231 breast 110% | RXF 393 renal 102% | SF-268 CNS 103% | SF-295 CNS 108% | SF-539 CNS 91.5% | M14 melanoma 105% | HCT-15 colon 95.8% | HT29 colon 103% | SNB-75 CNS 90.7% | SNB-19 CNS 94.2% | U251 CNS 97.4% | PC-3 prostate 105% | SK-MEL-5 melanoma 95.7% | UACC-62 melanoma 98.7% | LOX IMVI melanoma 96.5% | SK-MEL-28 melanoma 105% | SK-MEL-2 melanoma 98.2%

COc1ccc(-c2cc(/C=C3\C(=O)Nc4ccc(OC)cc43)[nH]n2)cc1
inactive: K-562 leukemia 15.6% | MALME-3M melanoma 35.1% | MDA-MB-231 breast 59.2% | RXF 393 renal 48% | SF-268 CNS 42% | SF-539 CNS 24.8% | UACC-257 melanoma 68.8% | M14 melanoma 35.7% | HCT-15 colon 22.8% | SNB-19 CNS 62.1% | U251 CNS 37.8% | PC-3 prostate 15.8% | SK-MEL-5 melanoma 31% | UACC-62 melanoma 39.4% | LOX IMVI melanoma 40.3% | SK-MEL-28 melanoma 57% | SK-MEL-2 melanoma 23.4%
active: SF-295 CNS 1.93% | HT29 colon 3.87% | SNB-75 CNS -18.7%

CN(C)CCCn1c(=O)c2ccccc2c2cnc3[nH]ccc3c21
inactive: SF-268 CNS 21.1% | SF-295 CNS 12.4% | SF-539 CNS 30.3% | HCT-15 colon 10.5% | SNB-75 CNS 26.5% | SNB-19 CNS 13.6% | SK-MEL-5 melanoma 10.3% | SK-MEL-28 melanoma 21.1%
active: K-562 leukemia -10.9% | MALME-3M melanoma -25.1% | MDA-MB-231 breast -11.2% | RXF 393 renal 5.57% | UACC-257 melanoma -20.6% | M14 melanoma -6.79% | HT29 colon -9.52% | U251 CNS 8.32% | PC-3 prostate -9.22% | UACC-62 melanoma -20.2% | LOX IMVI melanoma 1.3% | SK-MEL-2 melanoma -8.38%

Cc1cc2c(C)c3cc(C)c(N)cc3nc2cc1N
active: K-562 leukemia 1.18% | MALME-3M melanoma -3.24% | M14 melanoma 9.16% | HT29 colon -25.5% | PC-3 prostate 7.77% | LOX IMVI melanoma 4.46% | SK-MEL-2 melanoma -18.1%
inactive: MDA-MB-231 breast 20.3% | RXF 393 renal 16.3% | SF-268 CNS 15.2% | SF-295 CNS 39.5% | SF-539 CNS 19.4% | UACC-257 melanoma 18.9% | HCT-15 colon 24.8% | SNB-75 CNS 21.8% | SNB-19 CNS 18.3% | U251 CNS 14.9% | SK-MEL-5 melanoma 19.8% | UACC-62 melanoma 24.2% | SK-MEL-28 melanoma 38.9%

O=C1/C(=C\c2ccc(Br)cc2)CN(C(=O)c2ccccc2F)C/C1=C\c1ccc(Br)cc1
inactive: UACC-257 melanoma 30.6% | SNB-75 CNS 56.5% | SNB-19 CNS 54.3% | SK-MEL-5 melanoma 30.4% | SK-MEL-28 melanoma 15.1% | SK-MEL-2 melanoma 66%
active: K-562 leukemia 1.26% | MALME-3M melanoma -2.95% | MDA-MB-231 breast -4.72% | RXF 393 renal -76.6% | SF-268 CNS 4.14% | SF-295 CNS -19.9% | SF-539 CNS 3.38% | M14 melanoma -47.8% | HCT-15 colon 5.63% | HT29 colon -47.4% | U251 CNS -66.6% | PC-3 prostate 3.89% | UACC-62 melanoma -3.15% | LOX IMVI melanoma -85.5%

Nc1nc(N)c(NC(=O)CNc2ccc(C(=O)O)cc2)c(N)n1
inactive: K-562 leukemia 106% | MALME-3M melanoma 112% | MDA-MB-231 breast 106% | RXF 393 renal 96.4% | SF-268 CNS 119% | SF-295 CNS 99.2% | SF-539 CNS 101% | UACC-257 melanoma 103% | M14 melanoma 111% | HCT-15 colon 112% | HT29 colon 107% | SNB-75 CNS 76% | SNB-19 CNS 105% | U251 CNS 105% | PC-3 prostate 101% | SK-MEL-5 melanoma 103% | UACC-62 melanoma 101% | LOX IMVI melanoma 98.3% | SK-MEL-28 melanoma 97.9% | SK-MEL-2 melanoma 102%
